Test results from PubChem BioAssay AID1918969 (ICCB-Longwood Screening Facility, Harvard Medical School, 2023).
About 280 (0.15%) of roughly 190,000 compounds were called active. The sample holds actives, similar compounds and a random draw of the others, so the mix is not that of the screen. Cut-off read from the data, not from the text of the source: active = inhibition above about 27% (passing the limit was not always enough); inactive = the rest.

System: HCMV UL50-UL53 nuclear egress complex (human cytomegalovirus)
Experiment: inhibitors of HCMV UL50-UL53 interaction, biochemical, HTRF (AID 1918969)
Conditions: normalized percent inhibition, hits give high values, concentration not given here

Structure (SMILES)	inhibition
NC(=O)c1ccc(-c2ccccc2)cc1C(N)=O	-28.2% (inactive)
CCOC(C(=O)c1ccccc1)c1ccccc1 (stereo not given)	1.5% (inactive)
O=C(c1c(F)c(F)c(F)c(F)c1F)N(CCO)Cc1ccccc1	-6.4% (inactive)
CC(=O)Nc1ccc(N2C(=O)c3cc(C)nn3CC2(C)C(=O)NCc2ccc(Cl)cc2)cc1 (stereo not given)	-1.4% (inactive)
Cc1ccc(C(=O)NCC(=O)NC2CC2)cc1	-17.5% (inactive)
Cc1ccc(NC(=O)Cn2cnc3ccc(S(=O)(=O)N4CCC(C)CC4)cc3c2=O)cc1F	-4.6% (inactive)
Cc1ccc(Sc2c(C)[nH]n(-c3ccccc3)c2=O)cc1	-26% (inactive)
CCOC(=O)C1(c2ccccc2)CCCN1C(=O)CN1C(=O)c2ccccc2C1=O (stereo not given)	-40.9% (inactive)
CC1=C(C(=O)OC2CCCC2)C(c2coc3ccc(C)cc3c2=O)C2=C(CC(c3ccco3)CC2=O)N1 (stereo not given)	-3.1% (inactive)
CNc1nc(OC)nc(N(C)C)n1	11.3% (inactive)
CCOC(=O)C1C(=O)CC(=O)C(C(=O)OCC)C1c1ccccc1 (stereo not given)	-6.9% (inactive)
Cc1nn(C)cc1CN(C)C(=O)c1cnn2c(C(F)(F)F)cc(-c3ccc(Br)cc3)nc12	-24.9% (inactive)
COc1cc(=O)[nH]c(SC(C)C(=O)Nc2ccccc2)n1 (stereo not given)	-5.6% (inactive)
Cc1ccc(NC(=O)c2sc3ncnc(N4CCN(C)CC4)c3c2C)cc1F	-16.4% (inactive)
CCOC(=O)c1c(NC(=O)Cc2ccccc2)sc(C(=O)Nc2cccc(C(F)(F)F)c2)c1C	8.1% (inactive)
CCOCCCNC(=O)N1Cc2c(sc3c2CCCC3)-n2cccc2C1c1ccc(N(C)C)cc1 (stereo not given)	-33.4% (inactive)
CCOC(=O)c1cc(Nc2cc(OCC)ccc2OCC)c2cc(C)ccc2n1	-15.8% (inactive)
Cn1c(CNC(=O)OC(C)(C)C)nnc1SCc1c(F)cccc1Cl	-17% (inactive)
CCN1C(=O)c2cccc3c(S(=O)(=O)Nc4cccc(C)n4)ccc1c23	-9% (inactive)
NNC(=O)CCCc1nc2ccccc2s1	-31.3% (inactive)
Fc1cccc(Cl)c1CSc1nnc(-c2c[nH]c3ccccc23)o1	15.6% (inactive)
CC(NC(=O)NCc1ccccc1)c1nc(-c2ccncc2)n[nH]1 (stereo not given)	8.4% (inactive)
CC(C(=O)Nc1ccc(S(=O)(=O)N2CCCC2)cc1)N(C)Cc1ccc(F)cc1 (stereo not given)	-5% (inactive)

Structure (SMILES)	inhibition
NS(=O)(=O)c1ccc(NC(=O)c2cc(-c3ccc4c(c3)OCO4)nc3ccccc23)cc1	-4.6% (inactive)
N#CCCn1cc(C=NCc2ccccc2)c(-c2cc3ccccc3o2)n1	-30.5% (inactive)
Cc1nc(Nc2ccc(NC(=O)C(C)(C)C)cc2)cc(N(C)C)n1	7.9% (inactive)
Cn1cc(CCC(=O)NC2CC2)c2ccccc21	0.4% (inactive)
Cc1c(OCC(N)=O)ccc2c3c(c(=O)oc12)CCCC3	7.5% (inactive)
O=C(Oc1ccccc1)c1cccc(C(=O)Oc2ccccc2)c1F	-13.9% (inactive)
COC(=O)c1ccc(C)c(NS(=O)(=O)c2ccc3c(c2)c(=O)sn3C)c1	-31.7% (inactive)
CC(C)N(C(=O)CNc1cc(Cl)ccc1Cl)c1ccccc1	-6.5% (inactive)
O=C(COc1ccc(-c2nc(-c3ccccc3)no2)cc1)N1CCCC1	-28.2% (inactive)
CC1(C)CC(NCCNC2=CC(=C(C#N)C#N)CC(C)(C)C2)=CC(=C(C#N)C#N)C1	-0.1% (inactive)
COCC(=O)Nc1nc2nc(-c3ccccc3)cc(=O)n2[nH]1	-6.9% (inactive)
N#CC(C#N)=C1SCN(c2cccc(Cl)c2)CS1	-5% (inactive)
CCOC(=O)c1sc2cccc(F)c2c1S(=O)(=O)N1CC=C(c2ccccc2)CC1	6.4% (inactive)
CC(C)CSc1nccn2nc(-c3ccc(Cl)cc3)cc12	15.5% (inactive)
CC(C)CCNC(=O)C1(C)Cn2c(cc3ccccc32)C(=O)N1C1CC1 (stereo not given)	-9.6% (inactive)
CCn1c(COC(=O)C2CSC3(C)CCC(=O)N23)nc2cc(S(=O)(=O)N(C)C)ccc21 (stereo not given)	-24.2% (inactive)
O=C(Nc1ccc2sccc2c1)C1CC1	-0.1% (inactive)
CCc1nc(-c2cc(S(=O)(=O)N3CCC(C(=O)Nc4cccc(OC)c4)CC3)c(C)s2)no1	-7.1% (inactive)
CC1CCN(C(=O)c2cn(C)cc3c(=O)n(-c4ccccc4)nc2-3)CC1	-66.2% (inactive)
COc1ccc(C(=O)CSc2nc3nc[nH]c3c(=O)[nH]2)cc1	-13.4% (inactive)
Cc1ccc(C(CNC(=O)Nc2ccccc2)N2CCN(C)CC2)cc1 (stereo not given)	-33.4% (inactive)
CCCCCCCCCCCCCCCC(=O)O[C@@H]1[C@@H](O)[C@@H](O)C([C@H](NC(=O)[C@@H]2C[C@@H](CCC)CN2C)[C@H](C)Cl)O[C@@H]1SC (stereo not given in full)	-4.7% (inactive)
Cc1cc(C)cc(-n2c(CCC(=O)O)ccc2-c2cccs2)c1	-19.7% (inactive)

Structure (SMILES)	inhibition
CC(C)Nc1nc(-c2ccccc2O)nc2ccccc12	54.6% (active)
N#Cc1cccc(NC(=O)CSc2ncccn2)c1	14.4% (inactive)
CCc1nc2cccnc2n1-c1ccc(CC(=O)N2CCOCC2)cc1	-27.2% (inactive)
CCC(C)NS(=O)(=O)c1cc(C(=O)OC)n(C)c1C (stereo not given)	-32.5% (inactive)
Cc1ccc(-n2c(=O)c3c(n4c(SCC(N)=O)nnc24)-c2ccccc2CC32CCCCC2)cc1	-17.8% (inactive)
CC1=C(C(=O)OCCOc2ccccc2)C(c2cccnc2)C2=C(CC(c3ccc(Cl)cc3)CC2=O)N1 (stereo not given)	-27.9% (inactive)
COc1ccc(OC)c(NC(=O)Cn2cnc3c2c(=O)n(C)c(=O)n3C)c1	-4.9% (inactive)
O=C(CC1=NS(=O)(=O)c2ccccc2N1)N1CCN(C(c2ccccc2)c2ccccc2)CC1	-9.6% (inactive)
O=C(CCS(=O)(=O)c1ccc2c(c1)NC(=O)CS2)NCc1ccccc1Cl	-15.7% (inactive)
CC(C)CN(CC(C)C)C(=O)CCN1C(=O)c2ccccc2C1=O	-21.3% (inactive)
CC(=O)N1c2ccc(S(=O)(=O)N3CCN(c4nc5ccccc5n5cccc45)CC3)cc2CC1C (stereo not given)	-16.8% (inactive)
Cn1c(=O)n(C)c2cc(N3CCOCC3)c(NS(=O)(=O)c3ccc4c(c3)CCCC4)cc21	-20% (inactive)
O=C(CN1CCN(S(=O)(=O)c2ccc3[nH]c(=O)[nH]c3c2)CC1)N1CCCCCC1	-26.1% (inactive)
CNC(=O)c1ccc(N2CCOc3ccc(Cl)cc32)s1	14.6% (inactive)
Cc1ccc(S(=O)(=O)N(C)CC(=O)OCc2nc3ccccc3s2)cc1	-25.9% (inactive)
O=C(NC1CCCCCCC1)c1cccs1	-0.7% (inactive)
CCOc1ccc(NC(=O)CS(=O)(=O)c2cccc3nsnc23)cc1	-37.5% (inactive)
Nc1nc(N)nc(SCC(=O)N2CCCC2)n1	-9.6% (inactive)
CC12CCOC1N(c1ccccc1)c1ccccc12 (stereo not given)	-18.7% (inactive)
CCOc1ccc(/C=C2\SC(=O)N(CCNC(=O)c3c(CC)noc3C)C2=O)cc1OC	-3.2% (inactive)
CCOc1ccc(N2CC(c3nc4ccccc4n3CCOc3ccc(OC)cc3)CC2=O)cc1 (stereo not given)	-33.2% (inactive)
Cn1c(CCc2ccc(NC(=O)CN3C(=O)COc4ccccc43)cc2)nc2ccccc21	-5.5% (inactive)
CCOC(=O)c1ccc(N=C2SC(C(=O)Nc3ccc(C)cc3C)CC(=O)N2C)cc1 (stereo not given)	-8.2% (inactive)

Structure (SMILES)	inhibition
Cc1ccc(C)c(NC(=O)Cc2coc3ccc(C)cc23)c1	-31.3% (inactive)
COc1ccc(CC(=O)OCC(=O)Nc2cc(C)ccc2C)cc1	20.6% (inactive)
COc1cc(OC)cc(C(=O)N2N=C(c3c(-c4ccccc4)c4cc(Br)ccc4[nH]c3=O)CC2c2ccco2)c1 (stereo not given)	0.4% (inactive)
COc1ccccc1-c1nnc(SCC(=O)Nc2cccc3nsnc23)n1-c1ccccc1	-31.2% (inactive)
CCN(CC)S(=O)(=O)c1ccc(N=Nc2c(O)[nH]c(=S)[nH]c2=O)cc1	-70.2% (inactive)
COc1ccc(F)cc1-c1cc(N2CCN(S(=O)(=O)c3ccc(F)c(Cl)c3)CC2)ncn1	-27.5% (inactive)
CCOC(=O)c1c(C)n(-c2ccc(Cl)cc2)c2ccc(Oc3nccc(Nc4ccccc4)c3C#N)cc12	-12.5% (inactive)
Cc1ccc(-n2ccnc(NCCc3ccccc3)c2=O)cc1	-0.4% (inactive)
Cc1cc(C(=O)CSc2ccc(S(=O)(=O)N(C)C)cn2)c(C)n1-c1ncn[nH]1	-15% (inactive)
N#CCSc1nnc(-c2ccccc2)c2ccccc12	-26.2% (inactive)
Cc1noc(C)c1C(=O)c1c(C)[nH]n(-c2ccccc2)c1=O	-25.3% (inactive)
COc1ccccc1CNC(=O)C1CCN(c2ncnc3c2sc2nc(C)cc(-c4ccccc4)c23)CC1	-7.4% (inactive)
O=S(=O)(NCCc1ccccn1)c1cc(Cl)cc(Cl)c1O	-28.9% (inactive)
COc1ccc(OCCCn2c(C3CC(=O)N(c4ccc(F)cc4)C3)nc3ccccc32)cc1 (stereo not given)	-4.1% (inactive)
CCC(Sc1nc2ncccc2o1)C(=O)N(Cc1ccccc1)C(C)C (stereo not given)	-29.3% (inactive)
N#CC(=C=[N-])c1nc2ccccc2nc1-[n+]1cccc(NC(=O)c2ccc(Br)o2)c1	-17.4% (inactive)
Cc1cc(=O)n2[nH]c(CN(C(=O)CC(C)C)c3ccc(Cl)cc3)nc2n1	-9.7% (inactive)
O=C(CCc1nc2ccccc2s1)OCC(=O)c1ccco1	-34.2% (inactive)
O=C1CN(S(=O)(=O)c2ccc(-c3ccc(=O)[nH]n3)s2)c2ccccc2N1	-43.4% (inactive)
CC1=Nc2c(ccc3cccnc23)C1(C)C	-24.6% (inactive)
CCn1c(=O)c(=O)n(CC)c2cc(N3CCCCC3)c(NC(=O)c3cccc(F)c3)cc21	-3.5% (inactive)
